19 compounds from PubChem BioAssay (NCATS) can be followed below.

Structures are written as SMILES. Records with an inconclusive call do not appear. A number with no mark means an inactive call. Active and inactive are the calls of the source. Calls follow the shape of the dose curve; as a rule, active = well fitted curve in the direction sought with a large enough effect; inconclusive = small, poorly fitted or top-dose-only effect, or another doubt; inactive = no such curve, though single readings can be large; an effect the other way counts as inactive or inconclusive.

In assay [1] the test system is WaGa. In words: qHTS assay to identify novel small-molecules to repurpose for Merkel cell carcinoma treatment (AID 1296009). Also: nearly all actives have a fitted effect of over 60% in size. Also: potency is read from the fitted curve at half-maximal effect. To be noted: MCC and control cell lines, CellTiter-Glo viability, 72 h; series mostly up to 46 µM. Put shortly: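 Cell viability measured by CellTiter-Glo following 72 hr compound treatment at 37 degree celsius, with NPC and MIPE libraries tested in 8- and 11-point concentration series.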
In general terms: qHTS replaces the single test concentration by a dilution series.

For assay [2], the system named is C33A. The experiment in a line: Primary qHTS to identify gynecologic anti-cancer compounds using libraries of approved drugs and bioactive compounds (AID 1345084). Also: nearly all actives have a fitted effect of over 55% in size. Also: potency is read from the fitted curve at half-maximal effect. The note with it: Gynecologic cancer cell panel viability, ATPlite luminescence, 48 h; series mostly up to 57.5 µM. The essentials:
(§1)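 Cell viability after 48 h drug treatment, ATPlite luminescence readout; five doses.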

The test system of assay [3] is CAOV3. Described as above. To be noted: Gynecologic cancer cell panel viability, ATPlite luminescence, 48 h; series mostly up to 57.5 µM. The essentials: as §1
Background: ATP-based viability assays read luminescence as a measure of living cells.

The test system of assay [4] is CASKI. Described as above. The note with it: Gynecologic cancer cell panel viability, ATPlite luminescence, 48 h; series mostly up to 57.5 µM. Put shortly:
as §1

Assay [5] deals with Es-2. Described as above. The note with it: Gynecologic cancer cell panel viability, ATPlite luminescence, 48 h; series mostly up to 57.5 µM. The essentials: as §1
Assay [6] concerns HeLa. The description is as above. To be noted: Gynecologic cancer cell panel viability, ATPlite luminescence, 48 h; series mostly up to 57.5 µM. The essentials: as §1
For assay [7], the system named is Hek293T. The description is as above. The note with it: Gynecologic cancer cell panel viability, ATPlite luminescence, 48 h, control line for the selectivity index; series mostly up to 57.5 µM. The essentials: as §1
The subject of assay [8] is JEG-3. Described as above. To be noted: Gynecologic cancer cell panel viability, ATPlite luminescence, 48 h; series mostly up to 57.5 µM. Put shortly:
as §1

The subject of assay [9] is OV90. Described as above. To be noted: Gynecologic cancer cell panel viability, ATPlite luminescence, 48 h; series mostly up to 57.5 µM. The essentials: as §1
The subject of assay [10] is PA-1. The description is as above. The note with it: Gynecologic cancer cell panel viability, ATPlite luminescence, 48 h; series mostly up to 57.5 µM. The essentials: as §1
Assay [11] relates to Tov-21-G. The description is as above. The note with it: Gynecologic cancer cell panel viability, ATPlite luminescence, 48 h; series mostly up to 57.5 µM. The essentials: as §1
Assay [12] deals with Tov112D. Described as above. The note with it: Gynecologic cancer cell panel viability, ATPlite luminescence, 48 h; series mostly up to 57.5 µM. The essentials: as §1
Assay [13] concerns SKOV3. Described as above. The note with it: Gynecologic cancer cell panel viability, ATPlite luminescence, 48 h; series mostly up to 57.5 µM. The essentials:
as §1

Assay [14] in a line: Drug repurposing screens with cells derived from glioblastoma tumor samples (AID 1345199). Also: nearly all actives have a fitted effect of over 40% in size. To be noted: GBM patient neurospheres viability, ATP luminescence, 48 h; Potency: tumour line A unless noted; series mostly up to 45.9 µM. The essentials:
(§2)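 Primary testing used CD133+ neurospheres from four GBM patients, seven concentrations, 48 h exposure and ATP-based viability; confirmation added three slower-growing patient lines.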

The test system of assay [15] is astro. The description is as above. To be noted: viability, ATP luminescence, 48 h; series mostly up to 45.9 µM. The essentials: as §2
The nature of assay [16]: qHTS assay to identify inhibitors of the type 1 interferon - major histocompatibility complex class I in skeletal muscle: Counter screen cell viability and HiBit confirmation (AID 1347412). Also: potency is read from the fitted curve at half-maximal effect; nearly all actives have a fitted effect of over 60% in size. To be noted: iHSKM muscle cells + IFN-b, HiBiT or CellTiter-Glo, 24 h; HiBiT. Put shortly: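 Luminescence read-out: Nano-Glo HiBiT lytic signal from C-terminally HiBiT-tagged HLA-B in CRISPR-edited human myoblasts, plus CellTiter Glo ATP as viability counter screen. IFN-beta 4.0 ng/ml; 24 hrs treatment at 37 C, 5% CO2.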

For the compound `C#C[C@]1(O)C=C[C@@H]2[C@@H]3CCC4=CC(=O)CC[C@@H]4[C@H]3CC[C@@]21CC`, the Potency result in assay [1] was “inactive”.
On the same count and under the same terms, for `C[C@]12CC[C@H]3[C@@H](CCC4=CC(=O)CC[C@@]43C)[C@H]1CC[C@H]2OC(=O)CCC1CCCC1` the value was “inactive”; for `COc1ccc(C(=O)c2c(C)n(CCN3CCOCC3)c3cc(I)ccc23)cc1`, “inactive”.
Same read-out and setting: for `C[C@@H]1O[C@@H](O[C@@H]2C=C3CC[C@@H]4[C@@H](CC[C@]5(C)[C@H](c6ccc(=O)oc6)CC[C@@]45O)[C@@]3(C)CC2)[C@H](O)[C@H](O)[C@H]1O` the value was 41.8 nM (active); for `Cc1c(N)nc([C@H](CC(N)=O)NC[C@@H](N)C(N)=O)nc1C(=O)N[C@H](C(=O)N[C@@H](C)[C@H](O)[C@@H](C)C(=O)N[C@@H](C(=O)NCCc1nc(-c2nc(C(=O)NCCC[S+](C)C)cs2)cs1)[C@@H](C)O)C(O[C@H]1O[C@H](CO)[C@H](O)[C@@H](O)[C@@H]1O[C@H]1O[C@H](CO)[C@@H](O)[C@H](OC(N)=O)[C@H]1O)c1cnc[nH]1` (stereo not given in full), 3720 nM (active); for `Cc1nc(-c2ccc(-c3ccc(C(=O)N4CCc5cc6c(cc54)C4(CCN(C)CC4)CO6)cc3)c(C)c2)no1`, “inactive”.
Same read-out and setting: for `CC(C)[C@H]1C(=O)N[C@H](CO)Cc2c[nH]c3cccc(c23)N1C` the value was “inactive”.
`NC1CC1c1ccccc1` (stereo not given): the Potency result in assay [1] is “inactive”.
With `CC(=CCCC1=CCC(C2=CC(=O)OC2O)OC1O)CCC1=C(C)CCCC1(C)C` (stereo not given), the Potency entry in assay [1] is “inactive”.
As to `CC(C)(C)[C@]1(O)C[C@@H]2OC(=O)C[C@@]23C(=O)O[C@@H]2OC(=O)[C@H](O)C213` (stereo not given in full), the Potency entry in [1] is “inactive”.
Still for that read-out and setting: for `CCOC(=O)c1cncn1[C@H](C)c1ccccc1` the value was “inactive”; for `CC[C@@H]1[C@@H](C)O[C@@](O)([C@@H](C)[C@H](O)[C@H](C)[C@H]2OC(=O)C=CC=C[C@@H](C)[C@@H]([C@@H](C)[C@@H](O)[C@H](C)[C@@]3(O)C[C@H](O[C@H]4C[C@H](O)[C@H](O)[C@H](C)O4)[C@H](CC)[C@@H](C)O3)OC(=O)C=CC=C[C@@H]2C)C[C@H]1O[C@H]1C[C@H](O)[C@H](O)[C@H](C)O1`, 2640 nM (active).
Same read-out and setting: the same measure for `COc1cccc2c1[C@]13CCN(CC4CC4)[C@H](C2)[C@]1(OC)CCC(=O)C3`: “inactive”.
Take `Fc1cc(Br)ccc1CBr`: the Potency result in assay [1], in assay [2], in assay [3], in assay [4], in [5] and in assay [6] was “inactive” throughout. The Potency entry in [7], in [8], in assay [9], in assay [10], in assay [11] and in assay [12] was “inactive” throughout.
For the compound `Oc1ccc2c3c1O[C@H]1[C@@H](O)C=C[C@H]4[C@@H](C2)NCC[C@@]341`, in assay [1], the Potency was 25000 nM (active). The Potency entry in assay [2], in [3], in assay [4], in assay [5], in assay [6] and in [7] was “inactive” each time. Moreover, the Potency entry in [8], in assay [9], in [10], in assay [13], in [11] and in assay [12] was “inactive” in each case. In addition, the Potency result in assay [14] and in assay [15] was “inactive” each time.
`CC(=O)Nc1ccc(OC[C@](C)(O)C(=O)Nc2ccc([N+](=O)[O-])c(C(F)(F)F)c2)cc1`: the Potency entry in assay [1], in assay [2], in assay [3], in assay [4], in assay [5] and in [6] was “inactive” throughout. Moreover, the Potency entry in assay [7], in assay [8], in [9], in [10], in assay [13] and in [12] was “inactive” each time.
`CC(O)CN1CCN(CC(=O)[O-])CCN(CC(=O)[O-])CCN(CC(=O)[O-])CC1.[Gd+3]` (stereo not given): the Potency entry in [1], in assay [2], in [3], in assay [4], in [5] and in assay [6] was “inactive” each time. Also, the Potency result in assay [7], in [8], in assay [9], in [10], in assay [13] and in [11] was “inactive” in each case. For the same compound, the Potency result in assay [12], in assay [14] and in assay [15] was “inactive” in each case.
Take `CC(C)NCC(O)c1ccc([N+](=O)[O-])cc1` (stereo not given): the Potency entry in assay [1], in [2], in assay [3], in [4], in [5] and in assay [6] was “inactive” throughout. Moreover, the Potency result in assay [7], in [8], in [9], in [10], in [13] and in assay [11] was “inactive” each time. The Potency entry in [12], in assay [14] and in assay [15] was “inactive” throughout.
For the compound `Cc1[nH]nc2ccc(-c3cncc(OC[C@@H](N)Cc4c[nH]c5ccccc45)c3)cc12`, the Potency in assay [1] is 833 nM (active); in assay [2], 316 nM (active); in [3] it was 1120 nM (active); in assay [4], 2820 nM (active); in assay [5], 1780 nM (active); in assay [6] it was 891 nM (active). Moreover, the Potency in assay [7] is 631 nM (active); in [8] it was 2820 nM (active); in [9] it was 5620 nM (active); in [10] it was 794 nM (active); in assay [11] it was 708 nM (active); in assay [12] it was 1000 nM (active). Moreover, the Potency in assay [16] was 1110 nM (active).
